IP6K1 inhibitor – Primary qHTS assay for small molecule inhibitors of Inositol hexaphosphate kinase 1 (IP6K1) | Inositol hexakisphosphate kinase 1 (Homo sapiens), Q92551 | IP6K1 kinase, ADP-Glo luminescence, 2 h; active compounds read low | activity change, % (series mostly up to about 58 µM) | actives 0.81% (n = 140,000) | AID 1645851, 2021; in the data active means activity change below about -25%
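ADP-Glo luminescence measures ADP made by human IP6K1 during a 2 h RT reaction with ATP/IP6 (mix at 1.3 mM/130 uM); top library doses 57.5 and 19.1 uM final.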
KDM5B inhibitor – Primary screen for KDM5B Histone Demethylases FDH-coupled qHTS | Lysine-specific demethylase 5B (Homo sapiens), Q9UGL1 | KDM5B demethylase, FDH-coupled NADH fluorescence (FDH is formaldehyde dehydrogenase) | Potency, µM (titrated, usually from 57.7 µM), usual class: inhibitors | actives 2.6% (n = 220,000) | AID 1347165, 2019; active means well fitted inhibition curve with a large enough effect; inconclusive means small, poorly fitted or top-dose-only effect; inactive means no such curve, though single readings can be large or run the other way; further: nearly all actives have a fitted effect of over 70% in size
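Coupled FDH/NAD⁺ fluorescence readout. KDM5BΔAP 200 nM final; compound titration, 10 min RT preincubation; substrate mix 12.5 µM H3K4me3, 25 µM 2-OG, 50 µM Fe(II), 100 µM ascorbate, 0.25 mM NAD⁺, 0.25 U/mL FDH; ΔRFU over 30 min.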
Each line names hits and unclear results; the compound was inactive in the other large screens; ! = not confirmed by another sample. Shown are actives, neighbours in structure and some others; about 2.8% of the full set was active somewhere.

Cc1ccccc1NC1(c2nnnn2-c2c(C)cccc2C)CCCCC1	none (no result: IP6K1 inhibitor)
Cn1nccc1CN1CCC2(CC1)CNC(=O)c1ccccc1O2	none
O=c1ncn(CC2CC2)c2ccc(-c3ccc(Cl)cc3)nc12	KDM5B inhibitor 40µM
COC(=O)N1CCCN(c2ccnc3ccnn23)CC1	none (no result: KDM5B inhibitor)
O=C(NCc1nnc2ccc(-c3ccccc3)nn12)c1ccccc1OC(F)(F)F	KDM5B inhibitor inconclusive
CCOc1ccc(NC(=O)N2CC=C(c3c[nH]c4ccccc34)CC2)cc1	KDM5B inhibitor inconclusive
CCn1cc(S(=O)(=O)N2CCN(c3ccccc3)CC2)cn1	none (no result: IP6K1 inhibitor)
Cc1cc2oc(=O)cc(CN3CCN(C(=O)C4COc5ccccc5O4)CC3)c2cc1C(C)C (stereo not drawn)	none (no result: IP6K1 inhibitor)
CCN(C(=O)c1cc2c(s1)CCC2)C1CC1	none (no result: IP6K1 inhibitor)
OCC1CN(c2ncccn2)CC12CCN(Cc1ccncc1)CC2 (stereo not drawn)	KDM5B inhibitor 22µM
CCN(C)C(=O)CCc1c(C)nn(-c2cccc(C)c2)c1Oc1ccc(F)cc1F	KDM5B inhibitor 32µM
O=C(Nc1nn(Cc2ccc(Cl)c(Cl)c2)cc1Br)c1nc2ncccn2n1	none (no result: IP6K1 inhibitor)
COc1ccc2cc(C(=O)N3CCC(Cc4ccc(C(=O)NC5CC5)cc4)CC3)[nH]c2c1	KDM5B inhibitor 35µM
COc1cccc(-c2cc3c(ccn3C)c(C(=O)NCc3c(C)cc(C)[nH]c3=O)n2)c1	KDM5B inhibitor inconclusive
Cc1ccc(C#N)c(N2CCCC(c3nccn3CC3CCC3)C2)n1 (stereo not drawn)	KDM5B inhibitor 31.6µM
CCc1ccc(-n2nc(C)c3c(C(=O)N4CCN(c5ccccc5)CC4)cc(C)nc32)cc1	none
CC(C)c1noc(-c2cccn3c(CNC(=O)c4ccccc4)nnc23)n1	KDM5B inhibitor 22.4µM
C=CCOc1cccc(-c2nc(C(=O)NCc3cccc(F)c3)cs2)c1	KDM5B inhibitor inconclusive
Cc1nn(C)cc1CN(C)Cc1cn(C)nc1-c1ccc(C2CCCCC2)cc1	none
O=C(/C(=C/c1cccs1)c1nc2ccccc2o1)c1ccccc1	none (no result: IP6K1 inhibitor)
COCCOC1CCOC2(CCN(C(=O)Cc3cccc(C)c3)CC2)C1 (stereo not drawn)	none
Cc1oc2ncn(CC(C)C)c(=O)c2c1C(=O)NCCc1ccccc1	none
Cc1cccc(NC(=O)N2CC(Oc3ccc(-c4nc(-c5ccccc5)no4)cc3)C2)c1	KDM5B inhibitor 12.6µM
O=C1CCCC2=C1C(c1ccco1)c1c(ncn3nc(-c4ccco4)nc13)O2 (stereo not drawn)	none (no result: IP6K1 inhibitor)
COc1ccc(CNC(=O)c2noc(-c3ccc4c(c3)OCO4)n2)cc1	KDM5B inhibitor 28.2µM
COc1ccccc1CCC(=O)N1CCCC2(C1)Nc1cccnc1NC2=NC1CCCC1 (stereo not drawn)	KDM5B inhibitor inconclusive
O=C(C1CCCN1C(=O)Cc1ccccn1)N1CCC(N2Cc3cccn3C2=O)CC1 (stereo not drawn)	none (no result: KDM5B inhibitor)
CCCNC(=O)CCCN1C(=O)CCn2nc(-c3cccn3C)cc21	none
Cc1ccc(-c2cc(N3CCC(CNC(=O)c4cccc(N(C)C)c4)CC3)n[nH]2)cc1	KDM5B inhibitor 28µM
O=C(NCc1ccc(F)cc1)c1cc(C2CC2)nc2onc(C3CCCNC3)c12 (stereo not drawn)	none
COc1cccc(CN2Cc3nc(-c4cnn(C)c4)ccc3OCC2=O)c1	none
CN(C)C[C@@H]1CN(Cc2ccncc2)C[C@H]1NC(=O)c1ccoc1	KDM5B inhibitor inconclusive
COc1ccc2[nH]c(=O)c(CCC(=O)NCCc3ccccn3)cc2c1	KDM5B inhibitor inconclusive
CC(C)(Oc1nn(CC2CCOCC2)c2ccccc12)C(=O)NC1CCC(O)CC1 (stereo not drawn)	KDM5B inhibitor inconclusive
Cn1ncc(N2CCOC(CCNc3cnc4ccccc4n3)C2)cc1=O (stereo not drawn)	KDM5B inhibitor 32µM
O=C(NC1CCN(c2cc(-c3ccc(F)cc3)[nH]n2)C1)c1ccccc1Cl (stereo not drawn)	KDM5B inhibitor inconclusive
CC(C)c1noc(-c2cccn3c(CNC(=O)c4ccccn4)nnc23)n1	KDM5B inhibitor 25.1µM
COc1cc(-c2onc(C)c2C(=O)NCCc2ccc(F)cc2)cc(OC)c1OC	KDM5B inhibitor 28.2µM
c1coc(-c2nc3ncccc3[nH]2)c1	KDM5B inhibitor 32µM!
COc1ccc(-c2cnc3n[nH]c(-c4ccc(F)cc4C)c3n2)cc1	KDM5B inhibitor inconclusive
CC(C)NC(=O)c1cc(C(C)(C)C)nc2c1cnn2C	KDM5B inhibitor inconclusive
CCn1ccnc1CN(C)C(=O)c1cc(-c2cnc(C)nc2)nc2cc(F)ccc12	none
Cc1nc2ccc(C(=O)N3CC(=O)N(c4ccc(Cl)cc4)CC3C)cc2[nH]1 (stereo not drawn)	none
CN(C)c1cccc(-c2cnc(Nc3cccc(N[S+](C)(=O)[O-])c3)c3c2CCO3)c1	KDM5B inhibitor inconclusive
CSC1=N/C(=C\c2cccc(Br)c2)C(=O)S1	none (no result: IP6K1 inhibitor)
C[C@@]1(O)CCN(c2ncccc2C(=O)c2nccs2)C[C@@H]1O	none
COc1ncccc1-c1nccc2c(=O)cc(N3CCOCC3)oc12	KDM5B inhibitor 40µM
